Measurements published in PubChem BioAssay (NCATS).
Records with an inconclusive call do not appear. A number with no mark means an inactive call. Activity calls are given as the source filed them. Calls follow the shape of the dose curve; as a rule, active = well fitted inhibition curve with a large enough effect; inconclusive = small, poorly fitted or top-dose-only effect; inactive = flat fitted curve, though single readings scatter.

Columns and labels:
HEK293 = assay: Cytotoxic Profiling of Annotated Libraries Using Quantitative High-Throughput Screening (AID 1296008); settings: Five cell lines viability, CellTiter-Glo ATP luminescence, 48-72 h; max response: stronger effect = lower value; also: potency is read from the fitted curve at half-maximal effect; as to max response: % is scaled to controls: 0 for no effect and ±100 for the full control effect
Procedure, shortened: (§1)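 Cells exposed to compounds for 48 or 72 hr at 37 degrees Celsius. Viability read as ATP-coupled luminescence with CellTiter-Glo after 10 min at room temperature.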

KB-3-1 = assay: as above; settings: Five cell lines viability, CellTiter-Glo ATP luminescence, 48-72 h; max response: stronger effect = lower value
Procedure, shortened: as §1

NIH3T3 = assay: as above; settings: Five cell lines viability, CellTiter-Glo ATP luminescence, 48-72 h; max response: stronger effect = lower value
Procedure, shortened: as §1

HaCat [1] = assay: as above; settings: Five cell lines viability, CellTiter-Glo ATP luminescence, 48-72 h; max response: stronger effect = lower value
Procedure, shortened: as §1

HACAT [2] = assay: qHTS assay to identify novel small-molecules to repurpose for Merkel cell carcinoma treatment (AID 1296009); settings: MCC and control cell lines, CellTiter-Glo viability, 72 h; at 44.8 µM (top of the series) unless noted
Procedure, shortened: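 Cells were treated for 72 hr at 37 degree celsius with compounds in 8- or 11-point dose response. Viability was read by CellTiter-Glo luminescence, normalized to no-cell (cytotoxicity) and DMSO controls.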
Also: nearly all actives have a fitted effect of over 60% in size.

Q: With CC(C=CC1=C(C)CCCC1(C)C)=CC=CC(C)=CC(=O)Nc1ccc(O)cc1 as the compound, how does the Potency (HEK293) read?
A: The Potency was 6.79 µM (active).

Q: What about the Potency (KB-3-1) of the same compound?
A: The Potency was 38.2 µM (active).

Q: What about the Potency (NIH3T3) of the same compound?
A: The Potency was 48.1 µM (active).

Q: How did the Potency (HEK293) turn out when C[C@H](NCc1ccc(OCc2cccc(F)c2)cc1)C(N)=O was run?
A: Its Potency is 11.8 µM (active).

Q: And the Potency (KB-3-1)?
A: The Potency was 9.35 µM (active).

Q: And the Potency (NIH3T3)?
A: The Potency was 4.18 µM (active).

Q: CN[C@H](CC(C)C)C(=O)N[C@H]1C(=O)N[C@@H](CC(N)=O)C(=O)N[C@@H]2C(=O)N[C@H]3C(=O)N[C@H](C(=O)N[C@H](C(=O)O)c4cc(O)cc(O)c4-c4cc3ccc4O)[C@H](O)c3ccc(c(Cl)c3)Oc3cc2cc(c3O[C@@H]2O[C@H](CO)[C@@H](O)[C@H](O)[C@@H]2O[C@H]2C[C@](C)(N)[C@H](O)[C@H](C)O2)Oc2ccc(cc2Cl)[C@H]1O was tested. Which outcome (HaCat [1]) did it give?
A: The outcome was “inactive”.

Q: And the max response (KB-3-1)?
A: Its max response is 5.98%.

Q: And the max response (NIH3T3)?
A: Its max response is -4.89%.

Q: What about the outcome (HACAT [2]) of the same compound?
A: The outcome was “inactive”.

Q: With C[C@]12CC[C@@H]3c4ccc(O)cc4CC[C@H]3[C@H]1CC[C@H]2O as the compound, how does the Potency (KB-3-1) read?
A: The Potency was 11.8 µM (active).

Q: With CN1[C@H]2CC(OC(=O)[C@@H](CO)c3ccccc3)C[C@H]1[C@H]1O[C@H]12 (some centres not stated) as the compound, how does the outcome (HACAT [2]) read?
A: Its outcome is “inactive [at 17.4 µM]”.

Q: CC(C)(C)c1nc2c3cc[nH]c(=O)c3c3cc(F)ccc3c2[nH]1 was tested. Which Potency (HaCat [1]) did it give?
A: The Potency was 6.62 µM (active).

Q: What about the max response (KB-3-1) of the same compound?
A: The max response was -11.6%.

Q: Which results are given for CC(C)[C@H](CO)Nc1nc(Nc2cccc(Cl)c2)c2ncn(C(C)C)c2n1?
A: Potency (HaCat [1]): 16.6 µM (active); Potency (NIH3T3): 10.5 µM (active)

Q: Oc1ccc(-c2ccc(-c3cc(Nc4cccc(CNC5CC5)c4)n[nH]3)cc2)c(O)c1 was tested. Which Potency (HEK293) did it give?
A: Its Potency is 1.18 µM (active).

Q: What about the Potency (KB-3-1) of the same compound?
A: The Potency was 1.32 µM (active).

Q: Which outcome (HaCat [1]) does the source give for O=c1c(O)c(-c2ccc(O)c(O)c2)oc2cc(O)ccc12 here?
A: Its outcome is “inactive”.

Q: What about the outcome (HACAT [2]) of the same compound?
A: The outcome was “inactive”.

Q: How did the max response (HaCat [1]) turn out when CC[C@]12C=CCN3CC[C@@]4(c5cc([C@@]6(C(=O)OC)C[C@H]7C[C@@H](C(C)(F)F)CN(Cc8c6[nH]c6ccccc86)C7)c(OC)cc5N(C)[C@H]4[C@@](O)(C(=O)OC)[C@H]1OC(C)=O)[C@@H]32 was run?
A: Its max response is -0.147%.

Q: And the Potency (KB-3-1)?
A: Its Potency is 0.0105 µM (active).
